Results filed as inconclusive are left out. Where a call stands in place of a potency, no number is given. A number with no mark means an inactive call. Active and inactive are the calls of the source. The call rests on the fitted dose curve.
Key:
[1] = Primary qHTS for inhibitors of SARS-S pseudo-typed particle cell entry (AID 1479145); further: nearly all actives have a fitted effect of over 45% in size
[2] = Primary qHTS for Huh7 cytotoxicity: counterscreen for inhibitors of MERS-S pseudotyped particle cell entry (AID 1479147)
[3] = Primary qHTS for Vero E6 cytotoxicity: counterscreen for inhibitors of SARS-S pseudo-typed particle cell entry (AID 1479150)
[4] = Primary qHTS for inhibitors of MERS-S pseudo-typed particle cell entry (AID 1479149); further: nearly all actives have a fitted effect of over 60% in size; further: potency means the concentration at half of the fitted maximal effect

Nc1ccc(S(=O)(=O)c2ccc(N)cc2)cc1
Potency [1]: inactive
Potency [2]: inactive
Potency [3]: inactive

CC(C)(C)NCC(O)c1cc(O)cc(O)c1 (centres undefined)
Potency [2]: inactive
Potency [4]: inactive
Potency [3]: inactive

CCn1cc(C(=O)O)c(=O)c2cc(F)c(N3CCNC(C)C3)c(F)c21 (centres undefined)
Potency [1]: inactive
Potency [2]: inactive
Potency [3]: inactive

CCN[C@H]1CN(CCCOC)S(=O)(=O)c2sc(S(N)(=O)=O)cc21
Potency [1]: inactive
Potency [2]: inactive
Potency [3]: inactive

NS(=O)(=O)c1cc(Cl)c(Cl)c(S(N)(=O)=O)c1
Potency [2]: inactive
Potency [4]: inactive
Potency [3]: inactive

CCCc1ccc(OCC(=O)N2CCN(C(=O)COc3ccc(CCC)cc3OC)CC2)c(OC)c1
Potency [1]: inactive
Potency [2]: inactive
Potency [3]: inactive

Cc1cc2c(cc1S(N)(=O)=O)S(=O)(=O)CCC2
Potency [1]: inactive
Potency [2]: inactive
Potency [3]: inactive

CCn1cc(C(=O)O)c(=O)c2cnc(N3CCNCC3)nc21
Potency [2]: inactive
Potency [4]: inactive
Potency [3]: inactive

CO[C@@H]1[C@@H](OC(N)=O)[C@@H](O)[C@H](Oc2ccc3c(O)c(NC(=O)c4ccc(O)c(CC=C(C)C)c4)c(=O)oc3c2C)OC1(C)C
Potency [1]: inactive
Potency [2]: inactive
Potency [3]: inactive

O=C1CN(/N=C/c2ccc([N+](=O)[O-])o2)C(=O)N1
Potency [1]: inactive
Potency [3]: inactive

NCc1ccc(S(N)(=O)=O)cc1
Potency [2]: inactive
Potency [4]: inactive
Potency [3]: inactive

NC(CO)(CO)CO
Potency [2]: inactive
Potency [4]: inactive
Potency [3]: inactive

Cc1ccc(C(C)C)cc2c(C)ccc1-2
Potency [2]: inactive
Potency [4]: inactive
Potency [3]: inactive

CCCOC(=O)c1ccccc1
Potency [2]: inactive
Potency [4]: inactive
Potency [3]: inactive

NC1CCN(c2nc3c(cc2F)c(=O)c(C(=O)O)cn3-c2ccc(F)cc2F)C1 (centres undefined)
Potency [2]: inactive
Potency [4]: inactive
Potency [3]: inactive

NCCCNCCSP(=O)(O)O
outcome [2]: inactive [at 11.4 µM]
outcome [4]: inactive [at 11.4 µM]
activity change, negative = cytotoxicity [3]: 2.55% [at 11.4 µM]

CN1C(C(=O)Nc2ccccn2)=C(O)c2sccc2S1(=O)=O
Potency [2]: inactive
Potency [4]: inactive
Potency [3]: inactive

CCOCCn1c(C2CCN(CCc3ccc(C(C)(C)C(=O)O)cc3)CC2)nc2ccccc21
Potency [2]: inactive
Potency [4]: inactive
Potency [3]: inactive

NC(CS)C(=O)O (centres undefined)
Potency [2]: inactive
Potency [4]: inactive
Potency [3]: inactive

CCCCCCCCCCCC(=O)[O][Sn]([CH2]CCC)([CH2]CCC)[O]C(=O)CCCCCCCCCCC
Potency [2]: inactive
Potency [4]: inactive
Potency [3]: inactive

CCc1oc2ccccc2c1C(=O)c1cc(I)c(O)c(I)c1
Potency [2]: inactive
Potency [4]: inactive
Potency [3]: inactive

CC(=O)N(CC(O)CO)c1c(I)c(C(=O)NCC(O)CO)c(I)c(C(=O)NCC(O)CO)c1I (centres undefined)
Potency [2]: inactive
Potency [4]: inactive
Potency [3]: inactive

CC(CCc1ccc(O)cc1)NCCc1ccc(O)c(O)c1 (centres undefined)
Potency [2]: inactive
Potency [4]: inactive
Potency [3]: inactive

COc1cc(C(=O)NS(=O)(=O)c2ccccc2C)ccc1Cc1cn(C)c2ccc(NC(=O)OC3CCCC3)cc12
Potency [2]: inactive
Potency [4]: inactive
Potency [3]: inactive

O=C(NC(Cc1cc(=O)[nH]c2ccccc12)C(=O)O)c1ccc(Cl)cc1 (centres undefined)
Potency [2]: inactive
Potency [4]: inactive
Potency [3]: inactive

Cc1c(C(=O)O)c(O)cc2c1C(=O)c1c(O)c([C@@H]3O[C@H](CO)[C@@H](O)[C@H](O)[C@H]3O)c(O)c(O)c1C2=O
Potency [2]: inactive
Potency [4]: inactive
Potency [3]: inactive

CC(=O)Nc1ccc(S(=O)(=O)Nc2cc(C)on2)cc1
Potency [2]: inactive
Potency [4]: inactive
Potency [3]: inactive

CCN1C(=O)NC(c2ccccc2)C1=O (centres undefined)
Potency [2]: inactive
Potency [4]: inactive
Potency [3]: inactive

CNC[C@H](O)c1cccc(O)c1
Potency [2]: inactive
Potency [4]: inactive
Potency [3]: inactive

O=C(NCCO[N+](=O)[O-])c1cccnc1
Potency [2]: inactive
Potency [4]: inactive
Potency [3]: inactive

Cc1nc2ccc(CN(C)c3ccc(C(=O)N[C@@H](CCC(=O)O)C(=O)O)s3)cc2c(=O)[nH]1
Potency [2]: inactive
Potency [4]: inactive
Potency [3]: inactive

CCS(=O)(=O)CCn1c([N+](=O)[O-])cnc1C
Potency [2]: inactive
Potency [4]: inactive
Potency [3]: inactive

C=C1[C@H](CO)[C@@H](O)C[C@@H]1n1cnc2c(=O)[nH]c(N)nc21
Potency [2]: inactive
Potency [4]: inactive
Potency [3]: inactive

CCN1CC(CCN2CCOCC2)C(c2ccccc2)(c2ccccc2)C1=O (centres undefined)
Potency [2]: inactive
Potency [4]: inactive
Potency [3]: inactive

C=CC1=C(C(=O)O)N2C(=O)[C@@H](NC(=O)/C(=N\O)c3csc(N)n3)[C@H]2SC1 (stereo in doubt)
Potency [2]: inactive
Potency [4]: inactive
Potency [3]: inactive

CC(C)(Sc1cc(C(C)(C)C)c(O)c(C(C)(C)C)c1)Sc1cc(C(C)(C)C)c(O)c(C(C)(C)C)c1
Potency [2]: inactive
Potency [4]: inactive
Potency [3]: inactive

CCCCCCNC(=O)n1cc(F)c(=O)[nH]c1=O
Potency [2]: inactive
Potency [4]: 5.01 µM (active)
Potency [3]: inactive

C[C@@H]1O[C@@H]1P(=O)(O)O
Potency [2]: inactive
Potency [4]: inactive
Potency [3]: inactive

O=C1[O][Bi][O]c2ccccc21
outcome [2]: inactive [at 0.573 µM]
outcome [4]: inactive [at 0.573 µM]
outcome [3]: inactive [at 0.573 µM]

CCCCCCCCCCOc1cc2c(=O)c(C(=O)OCC)c[nH]c2cc1OCC
outcome [2]: inactive [at 5.34 µM]
outcome [4]: inactive [at 5.34 µM]
activity change, negative = cytotoxicity [3]: 1.57% [at 5.34 µM]

— PubChem BioAssay (NCATS)
